Activity calls are given as the source filed them. The rule behind the calls is not given here.
These molecules were tested on HIV-1 nucleocapsid protein NCp7 (binding to TG oligonucleotide) (assay: HIV Nucleocapsid (AID 346;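 note: potency is for inhibitors that block NC binding and lower polarization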)). Conditions: HIV-1 NC / fluorescein-TGTGTGTG probe, fluorescence polarization.
Procedure, shortened: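 10 nM TG4xF probe with 100 nM nucleocapsid protein in high-salt Hepes pH 7.5 (250mM NaCl) containing 1uM ZnCl2 and reducing agents. Compound inhibition of binding was read as fluorescein polarization after 1 hr at room temperature.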
Potency is the fitted concentration of half-maximal effect.

SMILES | Potency
COc1ccc(C(=O)N2CCC3(CC2)CN(c2ccncc2)C3)cc1 | > 20 µM (inactive)
c1cncc(CNc2cc(-c3ccoc3)ncn2)c1 | > 20 µM (inactive)
c1ccc(-c2cccc(N3CC4(CCNCC4)C3)c2)cc1 | > 20 µM (inactive)
COc1ccc(-n2c(=O)c(C)nc3cnc(OC)nc32)cc1 | > 20 µM (inactive)
COc1ccc(Oc2ncc3nc(C)c(=O)n(-c4ccc(OC)cc4)c3n2)cc1 | > 20 µM (inactive)
c1cncc(-c2ccc3ncnc(NCCN4CCOCC4)c3c2)c1 | > 20 µM (inactive)
CN(Cc1ccco1)c1nc(-c2ccccc2Cl)nc2ccccc12 | > 20 µM (inactive)
CS(=O)(=O)N1CCC2(CC1)CN(Cc1nccs1)C2 | > 20 µM (inactive)
CC(=O)N1CCC2(CC1)CCN(c1ccccn1)CC2 | > 4 µM (inactive)
O=C(c1csnn1)N1CCC[C@@]2(CCN(C(c3ccccc3)c3ccccc3)C2)C1 | > 20 µM (inactive)
CN(C)c1ncc2ncc(=O)n(CCc3ccccc3)c2n1 | > 20 µM (inactive)
O=S(=O)(c1ccccc1)N1CCC2(CCN(c3ccccc3)CC2)CC1 | > 20 µM (inactive)
O=C(c1ccncc1)N1CCC2(CC1)CCN(c1ncccn1)CC2 | > 20 µM (inactive)
FC(F)(F)c1ccccc1-c1cncnc1NCc1cccnc1 | > 20 µM (inactive)
COc1ccc(NC(=O)N2CCC3(CC2)CCN(C(=O)c2ccncc2)CC3)cc1 | > 20 µM (inactive)
COc1ccc(Oc2ncc3nc(-c4cn(C)c5ccccc45)c(=O)n(CCC#N)c3n2)cc1 | > 20 µM (inactive)
